{"source": "PubChem BioAssay (NCI)", "key": {"[1]": {"experiment": "NCI Yeast Anticancer Drug Screen. Data for the wt1 strain (AID 149);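 further: 0% = growth of vehicle-treated wt1 cultures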", "details": "S. cerevisiae wt1 strain (SPY 50644) growth inhibition, stronger effect = higher value", "outline": "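The wt1 strain was treated with compounds, and growth was compared with vehicle-treated cultures to give inhibition.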"}, "[2]": {"experiment": "NCI Yeast Anticancer Drug Screen. Data for the rad50EPP+ strain (AID 151);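 further: 0% = growth of vehicle-treated control cultures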", "details": "S. cerevisiae rad50 mutant strain, stronger effect = higher value", "outline": "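Yeast strain carrying rad50 alteration (rad50EPP+) exposed to compounds; growth inhibition measured relative to vehicle-treated controls.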"}, "[3]": {"experiment": "NCI Yeast Anticancer Drug Screen. Data for the mgt1 strain (AID 153)", "details": "S. cerevisiae mgt1 mutant growth inhibition, stronger effect = higher value", "outline": "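Yeast mgt1 strain (DNA repair/cell-cycle alteration panel) exposed to compounds; growth inhibition measured relative to vehicle-treated controls.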"}, "[4]": {"experiment": "NCI Yeast Anticancer Drug Screen. Data for the rad50 strain (AID 155);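 further: 0% = growth of vehicle-only cultures of the same strain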", "details": "S. cerevisiae rad50 strain growth inhibition, stronger effect = higher value", "outline": "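Cells are treated with compound, grown, and their growth is then scored against vehicle-only cultures of the same repair-deficient yeast strain.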"}, "[5]": {"experiment": "NCI Yeast Anticancer Drug Screen. Data for the mec2-1 strain (AID 157)", "details": "S. cerevisiae mec2-1 strain, stronger effect = higher value", "outline": "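mec2-1 yeast strain, carrying an alteration in DNA damage repair or cell cycle control, was exposed to compounds; growth inhibition was measured relative to vehicle-treated controls.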"}, "[6]": {"experiment": "NCI Yeast Anticancer Drug Screen. Data for the rad14 strain (AID 159);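 further: 0% = growth of vehicle-treated control cultures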", "details": "S. cerevisiae rad14 strain growth inhibition, stronger effect = higher value", "outline": "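Readout: yeast growth inhibition, referenced to vehicle-only cultures. Strain bears a defined alteration in DNA damage repair.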"}, "[7]": {"experiment": "NCI Yeast Anticancer Drug Screen. Data for the sgs1 mgt1 strain (AID 161);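 further: 0% = growth of cultures given vehicle only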", "details": "S. cerevisiae sgs1 mgt1 strain, stronger effect = higher value", "outline": "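This yeast growth screen uses a strain with defined DNA-repair lesions; compound-treated growth is compared with vehicle-treated growth.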"}, "[8]": {"experiment": "NCI Yeast Anticancer Drug Screen. Data for the CLN2oe strain (AID 163);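 further: 0% = growth of vehicle-only control cultures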", "details": "S. cerevisiae CLN2oe strain, stronger effect = higher value", "outline": "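Yeast cells carrying a defined cell-cycle control alteration were exposed to test compounds. Growth inhibition was scored against vehicle-treated control cultures.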"}, "[9]": {"experiment": "NCI Yeast Anticancer Drug Screen. Data for the cln2 rad14 strain (AID 165);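 further: 0% = growth equal to vehicle treated cultures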", "details": "S. cerevisiae cln2 rad14 strain, stronger effect = higher value", "outline": "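Yeast carrying cln2 and rad14 alterations (cell cycle control and DNA damage repair) were exposed to compounds. Growth inhibition was measured against vehicle-treated controls.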"}, "[10]": {"experiment": "NCI Yeast Anticancer Drug Screen. Data for the bub3 strain (AID 167)", "details": "S. cerevisiae bub3 mutant strain, stronger effect = higher value", "outline": "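Part of a panel of yeast mutants defective in DNA damage repair or cell cycle regulation. Each strain is grown with compound, and inhibition is calculated relative to solvent-treated cultures.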"}, "[11]": {"experiment": "NCI Yeast Anticancer Drug Screen. Data for the wt2 strain (AID 169);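 further: 0% = growth of vehicle-treated yeast cultures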", "details": "S. cerevisiae wt2 strain growth inhibition, stronger effect = higher value", "outline": "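Yeast cells were exposed to test compounds, and growth inhibition was measured relative to vehicle-treated controls.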"}, "[12]": {"experiment": "NCI Yeast Anticancer Drug Screen. Data for the mlh1 strain (AID 171);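 further: 0% = growth of vehicle-treated control cultures of the same strain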", "details": "S. cerevisiae mlh1 strain growth inhibition, stronger effect = higher value", "outline": "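Yeast carrying a defined genetic alteration in DNA damage repair or cell cycle control were exposed to test compounds. Growth inhibition was measured relative to vehicle-treated controls.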"}, "[13]": {"experiment": "NCI Yeast Anticancer Drug Screen. Data for the sgs1 strain (AID 173);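 further: 0% = growth of vehicle-only control cultures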", "details": "S. cerevisiae sgs1 mutant, stronger effect = higher value", "outline": "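Yeast mutant strains carrying defined defects in DNA damage repair or cell cycle control were exposed to test compounds. Growth inhibition was scored against vehicle-treated controls.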"}, "[14]": {"experiment": "NCI Yeast Anticancer Drug Screen. Data for the mlh1 rad18 strain (AID 175)", "details": "S. cerevisiae mlh1 rad18 strain growth inhibition, stronger effect = higher value", "outline": "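Growth inhibition of the yeast strain was measured after compound exposure and expressed relative to vehicle-treated controls. The strain carries defined defects in DNA damage repair.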"}, "[15]": {"experiment": "NCI Yeast Anticancer Drug Screen. Data for the rad18 strain (AID 177)", "details": "S. cerevisiae rad18 mutant growth inhibition, stronger effect = higher value", "outline": "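Yeast carrying a defined DNA damage repair alteration were exposed to compounds. Growth inhibition was expressed relative to vehicle-treated controls.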"}, "[16]": {"details": "at 5.0 µM (retest, dose inferred, filed as 0.5)"}, "[17]": {"details": "at 50.0 µM (retest, dose inferred, filed as 5.0)"}}, "note": "Values joined by “and” are separate entries in the source; they are usually repeats but may differ in a detail not shown here. Equal entries are not always repeated. The panel holds about 79,000 compounds, 15% with a hit somewhere; the sample as a whole holds those more often. Where a structure was tested more than once in an assay, its records may differ in their call. Active and inactive are the calls of the source. No stated cut-off is given here; in the data, active means growth inhibition above about 70%; inactive means the rest."}
{"compound": "O=C(/C(=C/c1ccccc1)CBr)c1ccccc1", "values": [{"measurement": "growth inhibition", "setting": "[1]; at 1.2 µM", "result": "0% (inactive)"}, {"measurement": "growth inhibition", "setting": "[1]; at 3.7 µM", "result": "11% (inactive)"}, {"measurement": "growth inhibition", "setting": "[1]; at 11.0 µM", "result": "43% (inactive)"}, {"measurement": "growth inhibition", "setting": "[1]; at 33.0 µM", "result": "90% (active)"}, {"measurement": "growth inhibition", "setting": "[1]; at 100.0 µM", "result": "99% (active)"}, {"measurement": "growth inhibition", "setting": "[2]; at 1.2 µM", "result": "17% (inactive)"}, {"measurement": "growth inhibition", "setting": "[2]; at 3.7 µM", "result": "50% (inactive)"}, {"measurement": "growth inhibition", "setting": "[2]; at 11.0 µM", "result": "82% (active)"}, {"measurement": "growth inhibition", "setting": "[2]; at 33.0 µM", "result": "96% (active)"}, {"measurement": "growth inhibition", "setting": "[2]; at 100.0 µM", "result": "99% (active)"}, {"measurement": "growth inhibition", "setting": "[3]; at 1.2 µM", "result": "-1% (inactive)"}, {"measurement": "growth inhibition", "setting": "[3]; at 3.7 µM", "result": "7% (inactive)"}, {"measurement": "growth inhibition", "setting": "[3]; at 11.0 µM", "result": "49% (inactive)"}, {"measurement": "growth inhibition", "setting": "[3]; at 33.0 µM", "result": "95% (active)"}, {"measurement": "growth inhibition", "setting": "[3]; at 100.0 µM", "result": "99% (active)"}, {"measurement": "growth inhibition", "setting": "[4]; at 1.2 µM", "result": "4% (inactive)"}, {"measurement": "growth inhibition", "setting": "[4]; at 3.7 µM", "result": "15% (inactive)"}, {"measurement": "growth inhibition", "setting": "[4]; [16]", "result": "22% (inactive)"}, {"measurement": "growth inhibition", "setting": "[4]; at 11.0 µM", "result": "61% (inactive)"}, {"measurement": "growth inhibition", "setting": "[4]; at 33.0 µM", "result": "96% (active)"}, {"measurement": "growth inhibition", "setting": "[4]; [17]", "result": "98% (active)"}, {"measurement": "growth inhibition", "setting": "[4]; at 50.0 µM", "result": "66.5% (inactive) and 79.2% (active)"}, {"measurement": "growth inhibition", "setting": "[4]; at 100.0 µM", "result": "99% (active)"}, {"measurement": "growth inhibition", "setting": "[5]; at 1.2 µM", "result": "3% (inactive)"}, {"measurement": "growth inhibition", "setting": "[5]; at 3.7 µM", "result": "12% (inactive)"}, {"measurement": "growth inhibition", "setting": "[5]; [16]", "result": "3% (inactive)"}, {"measurement": "growth inhibition", "setting": "[5]; at 11.0 µM", "result": "58% (inactive)"}, {"measurement": "growth inhibition", "setting": "[5]; at 33.0 µM", "result": "96% (active)"}, {"measurement": "growth inhibition", "setting": "[5]; [17]", "result": "98% (active)"}, {"measurement": "growth inhibition", "setting": "[5]; at 50.0 µM", "result": "80.5% (active) and 61.1% (inactive)"}, {"measurement": "growth inhibition", "setting": "[5]; at 100.0 µM", "result": "99% (active)"}, {"measurement": "growth inhibition", "setting": "[6]; at 1.2 µM", "result": "3% (inactive)"}, {"measurement": "growth inhibition", "setting": "[6]; at 3.7 µM", "result": "9% (inactive)"}, {"measurement": "growth inhibition", "setting": "[6]; at 11.0 µM", "result": "38% (inactive)"}, {"measurement": "growth inhibition", "setting": "[6]; at 33.0 µM", "result": "93% (active)"}, {"measurement": "growth inhibition", "setting": "[6]; at 100.0 µM", "result": "99% (active)"}, {"measurement": "growth inhibition", "setting": "[7]; [16]", "result": "50% (inactive)"}, {"measurement": "growth inhibition", "setting": "[7]; [17]", "result": "99% (active)"}, {"measurement": "growth inhibition", "setting": "[7]; at 50.0 µM", "result": "74% (active) and 59% (inactive)"}, {"measurement": "growth inhibition", "setting": "[8]; at 1.2 µM", "result": "2% (inactive)"}, {"measurement": "growth inhibition", "setting": "[8]; at 3.7 µM", "result": "6% (inactive)"}, {"measurement": "growth inhibition", "setting": "[8]; at 11.0 µM", "result": "47% (inactive)"}, {"measurement": "growth inhibition", "setting": "[8]; at 33.0 µM", "result": "95% (active)"}, {"measurement": "growth inhibition", "setting": "[8]; at 100.0 µM", "result": "99% (active)"}, {"measurement": "growth inhibition", "setting": "[9]; [16]", "result": "25% (inactive)"}, {"measurement": "growth inhibition", "setting": "[9]; [17]", "result": "93% (active)"}, {"measurement": "growth inhibition", "setting": "[9]; at 50.0 µM", "result": "41.5% (inactive) and 67.5% (inactive)"}, {"measurement": "growth inhibition", "setting": "[10]; at 1.2 µM", "result": "-3% (inactive)"}, {"measurement": "growth inhibition", "setting": "[10]; at 3.7 µM", "result": "0% (inactive)"}, {"measurement": "growth inhibition", "setting": "[10]; [16]", "result": "22% (inactive)"}, {"measurement": "growth inhibition", "setting": "[10]; at 11.0 µM", "result": "54% (inactive)"}, {"measurement": "growth inhibition", "setting": "[10]; at 33.0 µM", "result": "94% (active)"}, {"measurement": "growth inhibition", "setting": "[10]; [17]", "result": "94% (active)"}, {"measurement": "growth inhibition", "setting": "[10]; at 50.0 µM", "result": "57.4% (inactive) and 83.7% (active)"}, {"measurement": "growth inhibition", "setting": "[10]; at 100.0 µM", "result": "99% (active)"}, {"measurement": "growth inhibition", "setting": "[11]; at 1.2 µM", "result": "4% (inactive)"}, {"measurement": "growth inhibition", "setting": "[11]; at 3.7 µM", "result": "14% (inactive)"}, {"measurement": "growth inhibition", "setting": "[11]; at 11.0 µM", "result": "62% (inactive)"}, {"measurement": "growth inhibition", "setting": "[11]; at 33.0 µM", "result": "95% (active)"}, {"measurement": "growth inhibition", "setting": "[11]; at 100.0 µM", "result": "99% (active)"}, {"measurement": "growth inhibition", "setting": "[12]; at 1.2 µM", "result": "3% (inactive)"}, {"measurement": "growth inhibition", "setting": "[12]; at 3.7 µM", "result": "11% (inactive)"}, {"measurement": "growth inhibition", "setting": "[12]; at 11.0 µM", "result": "67% (inactive)"}, {"measurement": "growth inhibition", "setting": "[12]; at 33.0 µM", "result": "97% (active)"}, {"measurement": "growth inhibition", "setting": "[12]; at 100.0 µM", "result": "99% (active)"}, {"measurement": "growth inhibition", "setting": "[13]; at 1.2 µM", "result": "5% (inactive)"}, {"measurement": "growth inhibition", "setting": "[13]; at 3.7 µM", "result": "21% (inactive)"}, {"measurement": "growth inhibition", "setting": "[13]; at 11.0 µM", "result": "77% (active)"}, {"measurement": "growth inhibition", "setting": "[13]; at 33.0 µM", "result": "96% (active)"}, {"measurement": "growth inhibition", "setting": "[13]; at 100.0 µM", "result": "99% (active)"}, {"measurement": "growth inhibition", "setting": "[14]; [16]", "result": "68% (inactive)"}, {"measurement": "growth inhibition", "setting": "[14]; [17]", "result": "99% (active)"}, {"measurement": "growth inhibition", "setting": "[14]; at 50.0 µM", "result": "74.5% (active) and 90.6% (active)"}, {"measurement": "growth inhibition", "setting": "[15]; at 1.2 µM", "result": "6% (inactive)"}, {"measurement": "growth inhibition", "setting": "[15]; at 3.7 µM", "result": "22% (inactive)"}, {"measurement": "growth inhibition", "setting": "[15]; at 11.0 µM", "result": "81% (active)"}, {"measurement": "growth inhibition", "setting": "[15]; at 33.0 µM", "result": "96% (active)"}, {"measurement": "growth inhibition", "setting": "[15]; at 100.0 µM", "result": "99% (active)"}]}
